Assay outcomes: PubChem BioAssay, several laboratories
GRIN3A LBD mod: binders of NR3A ligand-binding domain, primary screen, biophysical, differential scanning fluorimetry, uHTS | NR3A LBD differential scanning fluorimetry, Tm shift; 0% = protein alone, 100% = glycine-bound protein | Tm shift relative to glycine control, % at 25 µM | Glutamate receptor ionotropic, NMDA 3A (GRIN3A) ligand-binding domain | 2.5% of 340,000 active;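 active means melting temperature shift of at least 10% of the positive control shift, at one fixed dose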
ADAM10 inh: human ADAM10 inhibitors, primary screen, biochemical, QFRET, HTS | 0.62% of 370,000 active | AID 720582, 2013 | inhibition, % at 7 µM | recombinant ADAM10, EDANS/DABCYL FRET peptide cleavage, 3 h;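 active means inhibition above a per-campaign cutoff equal to the mean of compounds falling between control-based bounds plus 3 SD, cut at about 20% in these data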
ADAM17 inh: ADAM17 inhibitors, primary screen, biochemical, QFRET. Disintegrin and metalloproteinase domain-containing protein 17 (Homo sapiens), P78536. recombinant ADAM17, EDANS/DABCYL FRET peptide cleavage. inhibition, % at 6.95 µM. 0.83% of 370,000 active. AID 720648, 2013;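 active means inhibition above the mean of compounds lying between control limits plus 3 SD, set per campaign, cut at about 8.5% in these data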
AHR act: AHR activators, primary screen, cell-based, luminescence, luciferase reporter, human; AHR-responsive luciferase reporter cells; 2.5% of 320,000 active; activation, % at 5 µM; Aryl hydrocarbon receptor (Homo sapiens), P35869; in the data active means activation above about 47%
Target sequence (P35869 whole entry, looked up): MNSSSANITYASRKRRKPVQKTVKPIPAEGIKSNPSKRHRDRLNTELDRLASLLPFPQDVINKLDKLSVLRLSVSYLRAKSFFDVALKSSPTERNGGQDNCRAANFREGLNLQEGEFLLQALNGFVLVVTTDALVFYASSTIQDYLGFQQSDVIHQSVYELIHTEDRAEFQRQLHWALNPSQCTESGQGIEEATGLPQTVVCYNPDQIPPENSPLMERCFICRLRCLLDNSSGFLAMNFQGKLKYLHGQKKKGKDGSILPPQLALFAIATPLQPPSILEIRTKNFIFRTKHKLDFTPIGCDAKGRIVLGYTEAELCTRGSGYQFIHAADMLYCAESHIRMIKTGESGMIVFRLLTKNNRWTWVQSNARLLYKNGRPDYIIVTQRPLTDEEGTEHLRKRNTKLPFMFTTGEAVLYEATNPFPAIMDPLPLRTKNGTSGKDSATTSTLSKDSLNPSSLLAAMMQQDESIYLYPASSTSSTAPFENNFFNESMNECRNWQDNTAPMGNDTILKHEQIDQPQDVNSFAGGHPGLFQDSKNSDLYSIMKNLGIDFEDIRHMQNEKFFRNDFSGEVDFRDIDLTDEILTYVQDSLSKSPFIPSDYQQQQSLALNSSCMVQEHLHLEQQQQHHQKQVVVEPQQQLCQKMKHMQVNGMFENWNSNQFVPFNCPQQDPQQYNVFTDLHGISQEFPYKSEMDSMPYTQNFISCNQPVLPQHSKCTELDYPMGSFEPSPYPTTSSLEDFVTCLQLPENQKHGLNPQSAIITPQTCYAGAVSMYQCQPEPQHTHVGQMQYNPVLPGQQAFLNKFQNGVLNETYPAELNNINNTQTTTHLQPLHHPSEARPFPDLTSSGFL
proKLK7 act: proKLK7 zymogen activators, primary screen, biochemical, fluorescence intensity | Kallikrein-7 (Homo sapiens), P49862 | purified proKLK7, EDANS-DABCYL substrate fluorescence; 100% is mature enzyme control, 0% vehicle | activation, % at 7 µM | 0.9% of 370,000 active;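 active means activation above the mean of all tested compounds plus 3 SD, computed per campaign excluding outliers beyond control limits, cut at about 13% in these data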
rCAG RNA binder: binders of r(CAG) RNA repeats, primary screen, biochemical, fluorescence; r(CAG) RNA repeat, TO-PRO-1 dye displacement fluorescence; 1.3% of 370,000 active; AID 651821, 2012; inhibition, % at 3 µM;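 active means inhibition above the plate cutoff, the mean of all test compounds on that plate plus 3 SD, cut at about 35% in these data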;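 further: higher means more dye released from RNA so lower well fluorescence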
A number is an active result; – = inactive; · = no result given. In the library only some 7% were active in any assay of this set; here they are far more common.

SMILES | GRIN3A LBD mod | ADAM10 inh | ADAM17 inh | AHR act | proKLK7 act | rCAG RNA binder
O=C(NCc1cccs1)c1noc2c1CCCC2 | 11 | – | – | – | – | –
COc1ccc(-n2c(CSc3ccc(Cl)cc3)n[nH]c2=S)cc1 | · | – | – | · | – | –
COc1cc(/C=N\NC(=O)c2cccc(Cl)c2)ccc1Oc1ccc([N+](=O)[O-])cn1 | – | – | – | – | – | –
O=C(N/N=C/c1cccc(O)c1)c1ccccc1O | – | – | – | – | – | –
OCc1cc(Br)ccc1OCc1nc2ccccc2s1 | – | · | · | 48.0 | · | ·
COc1cc(/C=N/NC(=S)Nc2cccnc2)cc(OC)c1OC | – | – | – | 62 | – | –
O=C(N/N=C/c1c(-c2ccccc2)[nH]c2ccccc12)c1cccnc1 | – | – | – | 73 | – | –
C[C@H]1CN([C@@H](C)CO)C(=O)c2cc(C#CCC3CCCC3)cnc2O[C@@H]1CN(C)C(=O)CC1CC1 | · | – | – | · | – | –
O=C(N/N=C/c1ccc2c(c1)OCO2)c1ccc(NC(=O)c2ccccc2Cl)cc1 | 21.7 | – | – | – | – | –
C#CCNC(=O)C[C@H]1C(=O)N(CCc2ccc(Cl)cc2)C2=CCCC[C@@]21C(=O)OCC | · | – | – | · | – | –
CN(Cc1cn(Cc2ccccc2)nn1)S(=O)(=O)c1ccc(F)cc1Br | · | – | – | · | – | –
O=C(NC(=S)NCCc1ccccn1)c1ccco1 | 243.9 | – | – | – | – | –
CC(=O)Nc1nc(C)c(-c2csc(Nc3ccc(O)cc3)n2)s1 | – | · | · | 49 | · | ·
COC(=O)[C@]1(C#N)CC(=O)N(C)[C@@H]1c1ccccc1 | · | – | – | · | – | –
Cc1ccc(S(=O)(=O)N[C@H](C(=O)OCC(=O)NC(=O)C2CCCCC2)C(C)C)cc1 | 22.9 | – | – | – | – | –
O=C1OC(c2ccc(F)cc2)=C/C1=C\c1ccc(O)cc1 | 17 | – | – | – | – | –
CCOc1ccc(NC(=O)CCC(=O)NNC(=O)Nc2ccc(Cl)cc2)cc1 | 12 | – | – | – | – | –
CC(=O)CC[C@H]1CC[C@]2(CCCN(Cc3nccn3C)C2)O1 | · | – | – | · | – | –
CC(=O)N=c1c(C#N)cc2c(=O)n3ccccc3nc2n1Cc1ccccc1 | – | – | – | – | – | –
Cc1ccc(C)c(N2CCN(C(=O)CCc3nc(-c4ccccc4)no3)CC2)c1 | 15 | – | – | · | – | –
COc1ccccc1/C=N/NC(=O)c1nnn(-c2nonc2N)c1CN(C)c1ccccc1 | – | – | – | – | – | –
Cc1ccc(N2CC(C(=O)N3CCC(C(=O)Nc4ccc(Br)cc4)CC3)CC2=O)cc1 (configuration not stated) | – | – | – | – | – | –
CN(C(=O)[C@H]1O[C@@H](n2cnc(C(N)=O)n2)[C@H](O)[C@@H]1O)c1ccccc1 | · | – | – | · | – | –
CCC1(C)OC(=O)N2CCc3c(C)[nH]c4c(C)ccc(c34)C21C (configuration not stated) | – | – | – | 61.6 | – | –
CC(=O)n1c2c(c3ccccc31)OC(N)=C(C#N)C2c1cccc(Cl)c1Cl (configuration not stated) | 13.5 | – | – | 48.5 | – | –
SMILES | GRIN3A LBD mod | ADAM10 inh | ADAM17 inh | AHR act | proKLK7 act | rCAG RNA binder
Cc1ccc(S(=O)(=O)Nc2nc3ccccc3nc2N2CCOCC2)cc1 | – | – | – | – | – | –
Cc1ccc(-c2nsc(SCC(=O)NCC3CCCO3)n2)cc1 (configuration not stated) | – | – | – | – | – | –
CC(C)(C)OC(=O)N1CCC(N[C@@H](Cc2c[nH]c3ccccc23)C(=O)NCC(c2ccccc2)c2ccccc2)(C(=O)NC2CCCCC2)CC1 | · | – | – | · | · | ·
Cc1nc(N/N=C\c2ccc3c(c2)OCO3)sc1C | – | – | – | 75 | – | –
CCOC(=O)c1nc(C)nc(Sc2n[nH]c(-c3cc(C(F)(F)F)cc(C(F)(F)F)c3)n2)c1C | 12.8 | – | – | – | – | –
Cc1cc(C(=O)NNC(=O)C(C)(C)Oc2ccc(Cl)cc2)c(C)o1 | – | – | – | – | – | –
COc1ccccc1C(=O)c1nc2ccccc2n1C | – | – | – | 62 | – | –
Cc1noc(C)c1C(=O)Nc1nc(-c2cccs2)cs1 | – | – | – | 63 | – | –
COc1ccc(OC)c2sc(NNC(=O)C3COc4ccccc4O3)nc12 (configuration not stated) | – | – | – | 57 | – | –
CC(=O)Nc1ccc(S(=O)(=O)Nc2cccc(-c3nc4ccccc4o3)c2)cc1 | 11.7 | – | – | – | – | –
Cn1ccsc1=NC(=O)c1ccc(Cl)c([N+](=O)[O-])c1 | – | – | – | 68.0 | – | –
CN(C)CCN(C(=O)c1ccc(C(=O)c2ccccc2)cc1)c1nc2cc3c(cc2s1)OCO3 | 11.1 | – | – | – | – | –
COc1ccc(N=Nc2cc(OC)c(N)cc2OC)cc1 | – | – | – | · | – | –
O=c1cc(-c2ccc(Cl)cc2)[nH]c2ccccc12 | – | · | · | – | · | ·
Cc1c(C(=O)N2CCCCC2)oc2ccccc12 | – | – | – | – | – | –
Cn1cc([N+](=O)[O-])c(C(=O)Nc2ccc(-c3nc4ccccc4[nH]3)cc2)n1 | 19 | – | – | – | – | –
COc1cccc(C(=O)Nc2ccc(C(F)(F)F)n(C)c2=O)c1 | – | – | – | 55.8 | – | –
CCc1ccc(NS(=O)(=O)c2ccc3[nH]cc(C(=O)N4CCCCC4)c(=O)c3c2)cc1 | – | – | – | – | – | –
O=C(Cn1cnc2ccccc2c1=O)N1CCN(Cc2ccc(F)cc2)CC1 | · | – | – | · | – | –
C=CC[C@@]1(c2ccccc2)Oc2ccccc2-c2nc3ccccc3nc21 | · | – | – | · | – | –
C(=N\n1cnnc1)/c1cccc(OCCOc2ccccc2)c1 | – | – | – | 64.0 | – | –
Cc1ccc(-c2nc(NCCN(C)C)c3ccccc3n2)cc1 | – | – | – | – | – | –
C[C@H]1[C@@H](OC(=O)Nc2ccc(C(F)(F)F)cc2)CC[C@@]23CCCN2C(=O)CCC[C@@H]13 | · | – | – | · | · | ·
O=C(Nc1cccc(S(=O)(=O)NC2=NCCC2)c1)c1cn(-c2ccccc2)nc1-c1ccc(F)cc1 | 12 | – | – | – | – | –
